This is a sample that favours compounds with a hit; in the whole collection about 5.1% have one here.
JMJD2E inh: blocks human JMJD2E demethylase activity | B2RXH2 | JMJD2E catalytic domain, FDH-coupled NADH fluorescence (FDH is formaldehyde dehydrogenase) | Potency, µM (titrated, usually from 57.1 µM), inactives show at the highest dose activity change, negative = inhibition, actives largely listed as inhibitors | 230,000 tested, 1.6% active | AID 2147; active = well fitted inhibition curve with a large enough effect, not every such curve was filed as active; inconclusive = small, poorly fitted or top-dose-only effect, or another doubt; inactive = no such curve, though single readings can be large or run the other way;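 also: potency is read from the fitted curve at half-maximal effect; 0% = wells with enzyme and -100% = buffer wells without enzyme; nearly all actives have a fitted effect of over 50% in size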
Tau FP inhib: blocks human tau fibril formation measured by polarization | P10636 | K18 P301L tau heparin fibrillization, Alexa594 FP, 6 h | Potency, µM (top dose mostly 57.7 µM), for the others: at the top dose activity, negative = inhibition, hits mostly inhibitors | 280,000 tested, 0.39% active | AID 1468; also: potency is read from the fitted curve at half-maximal effect; nearly all actives have a fitted effect of over 55% in size
Target sequence (P10636 561-689 P618L limits assumed): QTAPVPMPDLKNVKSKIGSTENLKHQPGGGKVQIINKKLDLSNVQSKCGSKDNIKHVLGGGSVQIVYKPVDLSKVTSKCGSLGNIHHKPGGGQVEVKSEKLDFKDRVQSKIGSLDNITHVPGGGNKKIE
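Quantitative HTS format: compounds meet 15 uM recombinant K18 P301L tau and Alexa 594-tau tracer in 100 mM sodium acetate pH 7; 20 uM heparin triggers fibrillization at 37 C over 6 hr; FP gives the signal.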
Tau fibril ThT: inhibitors of human tau fibril formation, thioflavin T binding; P10636; recombinant tau K18 P301L, heparin-induced fibrillization, ThT fluorescence; Potency, µM (top dose mostly 57.4 µM), inactives show top-dose activity, negative = inhibition, actives largely listed as inhibitors; 270,000 tested, 2.1% active; also: potency is read from the fitted curve at half-maximal effect; nearly all actives have a fitted effect of over 55% in size
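Using a mix of unlabeled (15 uM) and Alexa 594-labeled (0.24 uM) tau K18 P301L, heparin-triggered fibrillization over 6 hr at 37 C was scored by ThT fluorescence.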
Tau fluor cs: counter-screen for tau fibril formation inhibitors; tau K18 P301L (four-repeat tau fragment) Alexa594 fluorescence, heparin fibrillization; 280,000 tested, 0.93% active; Potency, µM (series often up to 57.7 µM), inactives show top-dose activity change, negative = decrease; AID 1463; also: potency is read from the fitted curve at half-maximal effect; nearly all actives have a fitted effect of over 55% in size
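Human K18 P301L tau (15 uM unlabeled plus 0.24 uM Alexa 594-labeled, final) in 100 mM sodium acetate pH 7 was mixed with compound and 20 uM heparin and incubated 6 hr at 37 C.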
PNC inhibitor: perinucleolar compartment assembly inhibition; 140,000 tested, 3.1% active; AID 2417; PC3M PTB-GFP, PNC prevalence imaging, 16 h; stronger effect = lower value; activity change (PNC), negative = inhibition, % at 10 µM;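 active = readout at or below -70, meaning at least 70% loss of cells showing the perinucleolar compartment, a nuclear body marking cancer cells; inconclusive = readout between -30 and a set limit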;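 also: plate controls were DMSO wells for no effect and camptothecin positive control wells for full effect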
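PC3M cells stably expressing PTB-GFP, 750–1000 cells/well, treated 16 h at 37 °C with compound (23 nl of library stock), in duplicate. After paraformaldehyde fixation and Hoechst stain, imaged at 20x; PNC prevalence scored by image analysis.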
NPSR antag: antagonists of human neuropeptide S receptor cAMP signaling; CHO-NPSR cells, cAMP TR-FRET, antagonist mode; AID 1461; Potency, µM (doses to about 38.3 µM), inactives show at the top dose activity change, negative = inhibition, actives largely listed as inhibitors; 220,000 tested, 1% active; Q6W5P4; also: potency is read from the fitted curve at half-maximal effect; nearly all actives have a fitted effect of over 50% in size
Target sequence (Q6W5P4 whole entry, looked up): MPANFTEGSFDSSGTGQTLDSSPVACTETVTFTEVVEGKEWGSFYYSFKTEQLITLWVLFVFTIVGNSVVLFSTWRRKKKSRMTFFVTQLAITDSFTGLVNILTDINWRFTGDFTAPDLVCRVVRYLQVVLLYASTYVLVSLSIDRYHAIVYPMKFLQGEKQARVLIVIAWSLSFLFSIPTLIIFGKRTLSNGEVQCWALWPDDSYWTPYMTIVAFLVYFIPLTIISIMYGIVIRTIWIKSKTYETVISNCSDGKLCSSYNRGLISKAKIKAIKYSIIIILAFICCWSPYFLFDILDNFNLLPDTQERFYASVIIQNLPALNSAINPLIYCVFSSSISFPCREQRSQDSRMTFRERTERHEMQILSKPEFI
An asterisk follows results filed as active; [ ] = dose if it differs, or a comment. Unless noted, calls follow the shape of the dose curve; as a rule, active = well fitted curve in the direction sought with a large enough effect; inconclusive = small, poorly fitted or top-dose-only effect, or another doubt; inactive = no such curve, though single readings can be large; an effect the other way counts as inactive or inconclusive. Unless noted, % is scaled to controls: 0 for no effect and ±100 for the full control effect.

How did CNC(=O)c1c(NC(=O)C(C)C)sc2c1CCC2 do in these assays?
JMJD2E inh: -11.7%; Tau FP inhib: 6.9%; Tau fluor cs: -20.1%; NPSR antag: -5.4%

Results for C=CCOC(=O)NC(CC(=Nc1ccc(OC)cc1)C(=O)OC)c1ccccc1 (stereo unspecified) ?
JMJD2E inh: 7.9%; Tau FP inhib: -3.6%; Tau fibril ThT: -7.1%; Tau fluor cs: -3.7%

How did CC(C)CCNC(=O)c1ccc(C2SCC(=O)N2Cc2ccco2)cc1 (stereo unspecified) do in these assays?
JMJD2E inh: 5.2%; Tau FP inhib: -13.5%; Tau fibril ThT: -16.1%; Tau fluor cs: -16.6%; PNC inhibitor: -110.0*; NPSR antag: -13.7%[46.1 µM]

Results for Cc1cc(/C=C(/C#N)C(=O)Nc2ccccc2)c(C)n1-c1cccnc1 ?
JMJD2E inh: 4.3%; Tau FP inhib: 3.1%; Tau fibril ThT: -3.0%; Tau fluor cs: 5.7%; PNC inhibitor: 35.9; NPSR antag: -17.1%[46.1 µM]

What do the screens show for `COc1ccc(N2C(=O)C(Cl)=C(N3CCCC(C)C3)C2=O)cc1` (stereo unspecified)?
JMJD2E inh: -1.6%; Tau FP inhib: 28.2µM*; Tau fibril ThT: 15.8µM*; Tau fluor cs: inconclusive; PNC inhibitor: inconclusive; NPSR antag: -28.2%[46.1 µM]

What do the screens show for `Cc1cc(C(=O)CSc2nnnn2-c2ccc(O)cc2)c(C)n1Cc1ccc2c(c1)OCO2`?
JMJD2E inh: -5.0%; Tau FP inhib: 11.2µM*; Tau fibril ThT: -17.2%; Tau fluor cs: 7.94µM*[quencher]; PNC inhibitor: -9.3; NPSR antag: inconclusive

What do the screens show for `COc1cccc(NC(=O)Nc2ccc(C(C)(C)C)cc2)c1`?
JMJD2E inh: -7.5%; Tau FP inhib: inconclusive; Tau fibril ThT: -9.5%; Tau fluor cs: 28.2µM*[quencher]; NPSR antag: -26.2%

Results for COc1cc(/C=N/Nc2snc(SC)c2C#N)cc(OC)c1OC ?
JMJD2E inh: inconclusive; Tau FP inhib: 8.8%; Tau fibril ThT: -20.2%; Tau fluor cs: inconclusive; PNC inhibitor: -105.3*; NPSR antag: -7.8%[46.1 µM]

How did CCOc1ccc(C2=Nn3c(nnc3-c3ccccc3OC)SC2)cc1 do in these assays?
JMJD2E inh: 5.2%; Tau FP inhib: 2.2%; Tau fibril ThT: -7.4%; Tau fluor cs: -3.8%; PNC inhibitor: -86.1*; NPSR antag: inconclusive

How did Cc1nn(-c2ccccc2)c(N2CCCC2)c1/C=N/NC(=O)c1ccccc1O do in these assays?
JMJD2E inh: inconclusive; Tau FP inhib: 6.7%; Tau fibril ThT: inconclusive; Tau fluor cs: inconclusive; PNC inhibitor: -103.8*; NPSR antag: -8.6%

How did Cc1ccc(-n2c(=O)c3sccc3n(Cc3cc(=O)n4cc(Cl)ccc4n3)c2=O)cc1F do in these assays?
JMJD2E inh: 0.1%; Tau FP inhib: 10.9%; Tau fibril ThT: -2.0%; Tau fluor cs: -6.0%; PNC inhibitor: -82.9*; NPSR antag: -13.4%[46.1 µM]

What do the screens show for `CCOC(=O)c1c(C)c(C(=O)NC(C)COC)c(C)n1C` (stereo unspecified)?
JMJD2E inh: 13.1%; Tau FP inhib: -10.4%; Tau fibril ThT: 7.7%; Tau fluor cs: 3.1%; PNC inhibitor: inconclusive; NPSR antag: -11.3%[46.1 µM]

What do the screens show for `COc1ccc(C)cc1NC1(c2ccccc2)C(=O)c2ccccc2C1=O`?
Tau FP inhib: 6.9%; Tau fibril ThT: -11.5%; Tau fluor cs: -21.0%

How did S=c1nc(-c2ccccc2Cl)n(Cc2cccnc2)c2c1CCCC2 do in these assays?
JMJD2E inh: 0.6%; Tau FP inhib: -2.8%; Tau fibril ThT: 5.1%; Tau fluor cs: 6.3%; PNC inhibitor: -88.3*; NPSR antag: 1.2%

How did CCOC(=O)c1sc(=NC(=O)c2ccc(C)cc2)n(C)c1C do in these assays?
JMJD2E inh: inconclusive; Tau FP inhib: inconclusive; Tau fibril ThT: -12.4%; Tau fluor cs: -5.3%; NPSR antag: inconclusive

What do the screens show for `CCOC(=O)c1ccc(NC2=CC(=O)C(=O)c3ccccc32)cc1`?
JMJD2E inh: inconclusive; Tau FP inhib: -10.3%; Tau fibril ThT: 12.6µM*; Tau fluor cs: inconclusive; PNC inhibitor: 18.3; NPSR antag: -4.8%[46.1 µM]

Screening results from PubChem BioAssay.
